PubChem BioAssay (EPA / NIEHS)
The source made the active and inactive calls. How the source made its calls: active means hit-call score of the fitted dose curve at least 0.9, where 1 is the maximum; inactive means score below 0.9.

read-out: Matrix Metallopeptidase 1 (MMP1), MMP1 (gene 4312); test: BSK_MyoF_MMP1: BioMAP Diversity Plus: MyoF Assay for Matrix Metallopeptidase 1 (MMP1) Biomarker Activity (AID 2284268); conditions: primary human lung fibroblasts
Method: BSK_MyoF is a cell-based, multiplexed-readout assay that uses lung fibroblasts, […], with measurements taken at 24 hours after chemical dosing in a microplate: 96-well plate.BSK_MyoF_MMP1 is an assay component measured in the BSK_MyoF assay. It measures […] antibody related to regulation of gene expression using ELISA technology.Data from the assay component BSK_MyoF_MMP1 was analyzed at the endpoint, BSK_MyoF_MMP1, in the positive analysis fitting direction relative to DMSO as the negative control and baseline of activity. Using a type of binding reporter, gain or loss-of-signal activity can be used to understand protein changes. To generalize the intended target to other relatable targets, this assay endpoint is annotated to the 'protease' intended target family, where the subfamily is 'matrix metalloproteinase'.
The levels of cell surface (or secreted, indicated by the prefix "s") biomarker endpoints were measured by ELISA. Overt cytotoxicity to cells in confluent adherent cultures (all systems other than the BT system) was assessed by measuring total protein levels using sulforhodamine B (SRB) staining in parallel cultures at the time of biomarker measurements, indicated as SRB endpoints. For proliferation assays for adherent cell types, individual cell types are cultured at sub-confluence and relative cell numbers quantified by SRB staining at time points optimized for each system (48 h: 3C and CASM3C systems; 72 h: BT and HDF3CGF systems; 96 h: SAg system). SRB was performed by staining cells with 0.1% SRB after fixation with 10% TCA and reading wells at 560 nm.Viability and proliferation of PBMC (T cells) was quantified by Alamar Blue reduction for the SAg and BT systems. For PBMC viability (referred to as PBMC Cytotoxicity within the assay endpoint names), cells were plated (75,000/well in a 96-well plate) and then chemical samples added for 1 h before addition of activators, SEB and TSST-1 (20 ng/mL final concentration each). Cells were incubated for 90 h. Then, Alamar Blue (20 uL/well) (Invitrogen, Cat DAL1100) was added for 6 h, and the plates were read with a fluorescence microplate reader at 546/580 nm (excitation/emission). For PBMC proliferation, cells were plated and activated as above but incubated for only 16 h prior to addition of Alamar Blue. Plates were read after 6 h.

SMILES | outcome | AC50
Cc1ccc2n[nH]nc2c1 | inactive | 
CCc1c(C)cc(N)c(CC)c1N | inactive | 
CC(=O)/C=C/C1=C(C)CCCC1(C)C | inactive | 
BrC1CCC(Br)C(Br)CCC(Br)C(Br)CCC1Br (stereo not drawn) |  | 3.29 µM (active)
CN(CCOc1ccc(CC2SC(=O)NC2=O)cc1)c1ccccn1 (stereo not drawn) |  | 20 µM (active)
CC(=O)O[C@]1(C(C)=O)CC[C@H]2[C@@H]3C[C@H](C)C4=CC(=O)CC[C@]4(C)[C@H]3CC[C@@]21C | inactive | 
CC(=O)Nc1ccccc1O | inactive | 
c1ccc2sc(SN(C3CCCCC3)C3CCCCC3)nc2c1 |  | 6.26 µM (active)
CC(C)(COC(=O)c1ccccc1)COC(=O)c1ccccc1 | inactive | 
CCCCC/C=C/C=C/C=O | inactive | 
O=C1OC2(c3cc(Br)c(O)c(Br)c3Oc3c2cc(Br)c(O)c3Br)c2c(Cl)c(Cl)c(Cl)c(Cl)c21 | inactive | 
O=C(O)c1cn(C2CC2)c2cc(N3CCNCC3)c(F)cc2c1=O | inactive | 
CCCCCCCCCC=O | inactive | 
CC(C)c1ccc(C(C)C)cc1 | inactive | 
Nc1cc([N+](=O)[O-])ccc1Cl | inactive | 
c1ccc2c(c1)c1cccc3ccc4cccc2c4c31 | inactive | 
CCn1c2ccccc2c2cc(N)ccc21 | inactive | 
COC(=O)c1ccc(C)cc1 | inactive | 
CCCCCCCCC=O | inactive | 

SMILES | outcome | AC50
O=C(O)c1cn(-c2ccc(F)cc2)c2cc(N3CCNCC3)c(F)cc2c1=O | inactive | 
O=C(O)C[C@H](O)C[C@H](O)/C=C/c1c(C2CC2)nc2ccccc2c1-c1ccc(F)cc1 |  | 0.498 µM (active)
CCCCCCCCCCCCCCCCCC(=O)OCC(CC)CCCC (stereo not drawn) | inactive | 
CC(C)Oc1ccccc1O | inactive | 
Cc1ccc(O)c(C(C)(C)C)c1 | inactive | 
O=[N+]([O-])c1cc(C(F)(F)F)ccc1Cl | inactive | 
O=P(c1ccccc1)(c1ccccc1)c1ccccc1 | inactive | 
O=C=NC1CCC(CC2CCC(N=C=O)CC2)CC1 (stereo not drawn) | inactive | 
CNC[C@H](O)c1cccc(O)c1 | inactive | 
C#C[C@]1(O)CC[C@H]2[C@@H]3CCC4=Cc5oncc5C[C@]4(C)[C@H]3CC[C@@]21C | inactive | 
Cc1ccc(Nc2ccc(O)c3c2C(=O)c2ccccc2C3=O)cc1 | inactive | 
C=C(C)C(=O)O[C@H]1C[C@@H]2CC[C@@]1(C)C2(C)C | inactive | 
CCCCC(CC)COCCC#N (stereo not drawn) | inactive | 
CC1COc2ccccc2N1C(=O)C(Cl)Cl (stereo not drawn) |  | 9.41 µM (active)
CCCCC(CC)COC(=O)/C=C\C(=O)OCC(CC)CCCC (stereo not drawn) | inactive | 
CC1CCC(C(C)CS)CC1S (stereo not drawn) | inactive | 
O=C1CCCCCCCCCCCCCCO1 |  | 20 µM (active)
C=C[Si](OCC)(OCC)OCC | inactive | 
N#Cc1ccc(CC(=NNC(=O)Nc2ccc(OC(F)(F)F)cc2)c2cccc(C(F)(F)F)c2)cc1 | inactive | 
